Results taken from PubChem BioAssay AID1159580 (chemical genetic matrix, 2015).
Several values for one entry are separate records, joined by “and”; a condition that tells them apart may be missing. Identical values can stand only once. Among all 5,500 compounds or so, about 2,000 (36%) were called active. Not shown: some 18% with an inconclusive outcome. Cut-off read from the data, not from the text of the source: active = normalized growth mostly below about 0.91 (no sharp cut-off); inconclusive = no clear call, values can overlap the other calls; inactive = mostly above about 0.92. This is one part of the list.

Test: chemical genetic growth profiling, strain panel (AID 1159580);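 note: tested at 20 µM; growth read once vehicle control cultures reached saturation at 30 °C; 1 = growth at the plate median or of vehicle wells; lower values mean less growth of the strain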
Details: S. cerevisiae deletion strains, growth OD

Measured: normalized growth

Oc1c(Cl)cc(Cl)c2cccnc12
active: locus YAL013W, strain DEP1, stronger effect = lower value 0.0554 | locus YAL021C, strain ccr4, stronger effect = lower value 0.0642 | locus YAL026C, strain drs2, stronger effect = lower value 0.0607 | locus YAL030W, strain snc1, stronger effect = lower value 0.0606 | locus YBL061C, strain skt5, stronger effect = lower value 0.0718 | locus YBR009C, strain hhf1, stronger effect = lower value 0.0665 | locus YBR021W, strain FUR4, stronger effect = lower value 0.0914 | locus YBR023C, strain chs3, stronger effect = lower value 0.0713 | locus YBR171W, strain sec66, stronger effect = lower value 0.083 | locus YBR229C, strain ROT2, stronger effect = lower value 0.0477 | locus YBR231C, strain swc5, stronger effect = lower value 0.0819 | locus YBR279W, strain paf1, stronger effect = lower value 0.064 | locus YCL011C, strain gbp2, stronger effect = lower value 0.0637 | locus YCL016C, strain dcc1, stronger effect = lower value 0.0656 | locus YCL029C, strain bik1, stronger effect = lower value 0.0628 | locus YCL061C, strain MRC1, stronger effect = lower value 0.0645 | locus YCL069W, strain vba3, stronger effect = lower value 0.0656 | locus YCR088W, strain abp1, stronger effect = lower value 0.0623 | locus YDL005C, strain med2, stronger effect = lower value 0.0757 | locus YDL035C, strain GPR1, stronger effect = lower value 0.0525 | locus YDL040C, strain nat1, stronger effect = lower value 0.0611 | locus YDL074C, strain BRE1, stronger effect = lower value 0.0827 | locus YDL101C, strain DUN1, stronger effect = lower value 0.0602 | locus YDL134C, strain PPH21, stronger effect = lower value 0.0491 | locus YDL185W, strain tfp1, stronger effect = lower value 0.0641 | locus YDL192W, strain arf1, stronger effect = lower value 0.0659 | locus YDR001C, strain nth1, stronger effect = lower value 0.0589 | locus YDR069C, strain doa4, stronger effect = lower value 0.0663 | locus YDR101C, strain arx1, stronger effect = lower value 0.0587 | locus YDR137W, strain rgp1, stronger effect = lower value 0.113 | locus YDR150W, strain NUM1, stronger effect = lower value 0.0572 | locus YDR159W, strain sac3, stronger effect = lower value 0.0885 | locus YDR162C, strain NBP2, stronger effect = lower value 0.0476 | locus YDR195W, strain ref2 0.117 | locus YDR297W, strain sur2, stronger effect = lower value 0.067 | locus YDR318W, strain mcm21, stronger effect = lower value 0.0673 | locus YDR334W, strain swr1, stronger effect = lower value 0.0629 | locus YDR335W, strain msn5, stronger effect = lower value 0.0654 | locus YDR388W, stronger effect = lower value 0.0609 | locus YDR392W, strain spt3, stronger effect = lower value 0.0726 | locus YDR502C, strain sam2, stronger effect = lower value 0.0656 | locus YEL003W, strain gim4, stronger effect = lower value 0.0637 | locus YEL037C, strain rad23, stronger effect = lower value 0.0639 | locus YEL061C, strain CIN8 (second series), stronger effect = lower value 0.0636 | locus YEL061C, strain CIN8, stronger effect = lower value 0.0482 | locus YER015W, strain faa2, stronger effect = lower value 0.0692 | locus YER016W, strain bim1, stronger effect = lower value 0.0695 | locus YER110C, stronger effect = lower value 0.08 | locus YER111C, strain swi4, stronger effect = lower value 0.0742 | locus YER155C, strain BEM2 (second series), stronger effect = lower value 0.0894 | locus YER155C, strain BEM2, stronger effect = lower value 0.0642 | locus YER167W, strain BCK2, stronger effect = lower value 0.0516 | locus YFR010W, strain ubp6, stronger effect = lower value 0.0659 | locus YGL078C, strain dbp3, stronger effect = lower value 0.0639 | locus YGL086W, strain mad1, stronger effect = lower value 0.0594 | locus YGL167C, strain pmr1, stronger effect = lower value 0.0827 | locus YGL173C, strain kem1, stronger effect = lower value 0.076 | locus YGL227W, strain vid30, stronger effect = lower value 0.0665 | locus YGL240W, strain doc1, stronger effect = lower value 0.0841 | locus YGL248W, strain PDE1, stronger effect = lower value 0.0454 | locus YGL253W, strain hxk2, stronger effect = lower value 0.0551 | locus YGR078C, strain PAC10, stronger effect = lower value 0.0521 | locus YGR135W, strain pre9, stronger effect = lower value 0.0748 | locus YGR229C, strain SMI1, stronger effect = lower value 0.0589 | locus YGR252W, strain gcn5, stronger effect = lower value 0.158 | locus YHR013C, strain ard1, stronger effect = lower value 0.111 | locus YHR027C, strain rpn1, stronger effect = lower value 0.0681 | locus YHR030C, strain SLT2, stronger effect = lower value 0.0506 and 0.116 | locus YHR079C, strain IRE1 (second series), stronger effect = lower value 0.0598 | locus YHR079C, strain IRE1, stronger effect = lower value 0.119 | locus YHR094C, strain hxt1, stronger effect = lower value 0.0629 | locus YHR129C, strain ARP1, stronger effect = lower value 0.0524 | locus YHR142W, strain chs7, stronger effect = lower value 0.0684 | locus YHR200W, strain rpn10, stronger effect = lower value 0.066 | locus YIL066C, strain RNR3, stronger effect = lower value 0.0479 | locus YIL073C, strain SPO22, stronger effect = lower value 0.128 | locus YIL125W, strain kgd1, stronger effect = lower value 0.0656 | locus YIR030C, strain dcg1, stronger effect = lower value 0.0607 | locus YJL092W, strain hpr5, stronger effect = lower value 0.0625 | locus YJL095W, strain BCK1 (second series), stronger effect = lower value 0.0621 | locus YJL095W, strain BCK1, stronger effect = lower value 0.0584 and 0.118 | locus YJL115W, strain asf1, stronger effect = lower value 0.0757 | locus YJL129C, strain trk1, stronger effect = lower value 0.089 | locus YJL134W, strain LCB3, stronger effect = lower value 0.0493 | locus YJL154C, strain vps35, stronger effect = lower value 0.0617 | locus YJL164C, strain tpk1, stronger effect = lower value 0.062 | locus YJL166W, strain qcr8, stronger effect = lower value 0.0623 | locus YJL168C, strain set2, stronger effect = lower value 0.0626 | locus YJL187C, strain SWE1 (second series), stronger effect = lower value 0.0481 | locus YJL187C, strain SWE1, stronger effect = lower value 0.0669 | locus YJR043C, strain POL32, stronger effect = lower value 0.0614
